A short description of experiment [1]: Stat Signaling Pathway (AID 446).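 Further: ME-180 cervical cancer cells given 40 pM IL-6 alongside compound; SIE-controlled beta-lactamase reporter measured as 460/530 nm FRET emission ratio; on the % scale 0 is the no-effect control and ±100 the full control effect.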 In outline:
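Normalization used AC90 stimulation (300 pM IL-6) and AC90 inhibition (125 nM pan-JAK inhibitor at 40 pM IL-6). The underlying signal is SIE-driven beta-lactamase in ME-180 cells after 5 h IL-6 exposure with compound.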

Experiment [2] has as its target Mitogen-activated protein kinase 10 (Mus musculus) (UniProt Q61831). The experiment can be described thus: JNK3 AlphaScreen Assay (AID 530).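 Further: kinase came from lysate of stimulated human HepG2 cells; signal reports phosphorylation of biotinylated GST-cJun 1-79 at Ser73 with 10 µM ATP; on the % scale 0 is the no-effect control and ±100 the full control effect.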 In a few lines:
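Activity was read by AlphaScreen after JNK3-containing HepG2 lysate (cytokine pre-activated) phosphorylated biotinylated GST-cJun with 10 uM ATP at room temperature. Phospho-Ser73 cJun antibody with Protein-A acceptor beads provided detection.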
(In general: In Alpha technology, singlet oxygen from a donor bead excites a nearby acceptor bead.)

The target of experiment [3] is 3',5'-cyclic-AMP phosphodiesterase 4B (Homo sapiens) (UniProt Q07343). The experiment in a line: qHTS Assay for Inhibitors of PDE-IV (AID 607; active means well fitted activation curve with a large enough effect in the main read-out, with a control signal flat, not every such curve was filed as active; further: potency means the concentration at half of the fitted maximal effect). In a few lines:
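HEK293 ACTOne cells with CNG channel (1000/well), endogenous PDE4; membrane potential dye, compounds up to 22.9 uM final. Fluorescence Ex 535/Em 590; RO 20-1724 (100 uM final) as reference.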
(In general: In qHTS, concentration-response curves come from the screen itself.)

The target in experiment [4] is Glucocorticoid receptor (Homo sapiens) (UniProt P04150). The experiment can be described thus: GR-GFP Redistribution (AID 450;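 active means compounds whose dose series gives a full or clear partial fitted curve of increased nuclear translocation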; further: potency means the concentration at half of the fitted maximal effect). The following applies: U2OS GR-GFP nuclear translocation, laser cytometry, 2 h.
Chain of Glucocorticoid receptor (Homo sapiens) (P04150 whole entry, looked up, the tested form may be a part): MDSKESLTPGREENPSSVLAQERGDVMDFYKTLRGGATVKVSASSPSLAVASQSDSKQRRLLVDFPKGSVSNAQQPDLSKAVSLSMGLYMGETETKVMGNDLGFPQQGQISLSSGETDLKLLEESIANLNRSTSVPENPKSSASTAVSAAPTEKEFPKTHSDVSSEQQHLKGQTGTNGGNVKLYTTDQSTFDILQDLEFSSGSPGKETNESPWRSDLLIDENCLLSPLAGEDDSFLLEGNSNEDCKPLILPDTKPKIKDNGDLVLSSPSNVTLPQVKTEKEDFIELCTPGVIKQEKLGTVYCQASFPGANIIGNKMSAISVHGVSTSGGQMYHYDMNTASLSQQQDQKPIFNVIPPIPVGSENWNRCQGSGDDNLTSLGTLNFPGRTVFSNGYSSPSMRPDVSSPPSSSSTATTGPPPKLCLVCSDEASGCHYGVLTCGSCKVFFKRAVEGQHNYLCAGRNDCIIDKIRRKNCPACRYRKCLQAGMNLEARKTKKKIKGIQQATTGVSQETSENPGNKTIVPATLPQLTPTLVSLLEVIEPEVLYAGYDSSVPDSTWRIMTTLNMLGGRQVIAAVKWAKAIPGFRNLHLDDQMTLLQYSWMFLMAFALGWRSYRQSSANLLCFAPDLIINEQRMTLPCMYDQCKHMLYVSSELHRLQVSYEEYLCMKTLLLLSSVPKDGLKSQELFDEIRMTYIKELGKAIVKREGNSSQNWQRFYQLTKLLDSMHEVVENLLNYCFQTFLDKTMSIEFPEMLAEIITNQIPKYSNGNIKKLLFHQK
Experiment [5] has the same target. The experiment in a line: GR-EFC Redistribution (AID 451; calls by dose curve; further: potency means the concentration at half of the fitted maximal effect). Conditions: CHO-K1 GR-EFC translocation, beta-gal luminescence, 2 h. In a few lines: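 CHO-K1 cells expressing nuclear EA and GR-ED fragments of b-gal; compounds titrated up to 46 uM final, 2 h at 37 C. GR nuclear translocation read as complemented b-gal luminescence after 1 h RT detection.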
Experiment [6] can be described thus: Cell Viability - N2a (AID 540; active means well fitted curve in the direction sought with a large enough effect; an effect the other way counts as inactive or inconclusive;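 further: cells exposed to compound for 40 h at 37 °C; plate controls were DMSO alone for no effect and tamoxifen control for full effect; nearly all actives have a fitted effect of over 45% in size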). In a few lines: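 Cytotoxicity was scored as loss of cellular ATP in N2a cells, a mouse neuroblastoma line. Compounds are applied in a qHTS concentration series for 40 hr at 37 °C.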
Experiment [7] can be described thus: Cell Viability - HUV-EC-C (AID 542; active means well fitted curve in the direction sought with a large enough effect; an effect the other way counts as inactive or inconclusive; further: nearly all actives have a fitted effect of over 35% in size; further: potency means the concentration at half of the fitted maximal effect; on activity change, negative = cytotoxicity: on the % scale 0 is the no-effect control and ±100 the full control effect). In outline:
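Cells were seeded at 1000 per well and incubated 5 hr at 37 °C before compound addition. After 40 hr at 37 °C, CellTiter-Glo reagent was added for 20 min and luminescence read. AC50 values came from Hill-equation modelling.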

Experiment [8] in a line: Cell Viability - Renal Proximal Tubule (AID 545; active means well fitted curve in the direction sought with a large enough effect; an effect the other way counts as inactive or inconclusive; further: nearly all actives have a fitted effect of over 40% in size; further: potency means the concentration at half of the fitted maximal effect;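 on activity change, negative = cytotoxicity: 0% = DMSO only and -100% = 100 µM tamoxifen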). The following applies: renal proximal tubule cells viability, primary cells of rat origin; activity change, negative = cytotoxicity: at 91.7 µM (top of the series). In outline:
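In this qHTS format, normal rat kidney-derived proximal tubule cells in complete culture medium receive compound titrations, then sit 40 hours at 37 °C before luciferase-based ATP quantitation; potency is reported as AC50 from concentration-response curves.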

Experiment [9] can be described thus: Cell Viability - Mesenchymal (AID 546; active means well fitted curve in the direction sought with a large enough effect; an effect the other way counts as inactive or inconclusive;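 further: cells exposed to compound for 40 hours before reading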; further: potency means the concentration at half of the fitted maximal effect;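 on activity change, negative = cytotoxicity: 0% = DMSO only and -100% = 100 µM tamoxifen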). The following applies: mesenchymal cells viability, qHTS; activity change, negative = cytotoxicity: at 91.7 µM (top of the series). In outline: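 Human renal mesenchymal cells (glomerulus-derived), 1000 cells/well, 5 hr 37 °C pre-incubation; compound 40 hr, 37 °C; CellTiter-Glo, 20 min RT; luminescence; AC50 via Hill equation.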

A short description of experiment [10]: Cell Viability - H-4-II-E (AID 543; active means well fitted curve in the direction sought with a large enough effect; an effect the other way counts as inactive or inconclusive; further: nearly all actives have a fitted effect of over 35% in size; further: potency means the concentration at half of the fitted maximal effect). In outline:
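Cells seeded at 1500 per well and rested 5 hr; compounds added; 40 hr incubation at 37 °C; CellTiter-Glo added, 20 min at room temperature; luminescence read. Hill-equation fits gave AC50.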

Structures are written as SMILES. Where “and” joins values, the source holds several entries; their conditions need not be identical. Equal entries are not always repeated. Unmarked numbers belong to inactive results. Records with an inconclusive call do not appear. Calls of active or inactive are those of the source. Unless noted, the call rests on the fitted dose curve; in most records, active means well fitted curve in either direction with a large enough effect (not every such curve was filed as active); inconclusive means small, poorly fitted or top-dose-only effect, or another doubt; inactive means flat fitted curve, though single readings scatter.

Our source for the outcome, Potency and activity change, negative = cytotoxicity values is PubChem BioAssay (NCATS).

Chain of 3',5'-cyclic-AMP phosphodiesterase 4B (Homo sapiens) (Q07343 whole entry, looked up): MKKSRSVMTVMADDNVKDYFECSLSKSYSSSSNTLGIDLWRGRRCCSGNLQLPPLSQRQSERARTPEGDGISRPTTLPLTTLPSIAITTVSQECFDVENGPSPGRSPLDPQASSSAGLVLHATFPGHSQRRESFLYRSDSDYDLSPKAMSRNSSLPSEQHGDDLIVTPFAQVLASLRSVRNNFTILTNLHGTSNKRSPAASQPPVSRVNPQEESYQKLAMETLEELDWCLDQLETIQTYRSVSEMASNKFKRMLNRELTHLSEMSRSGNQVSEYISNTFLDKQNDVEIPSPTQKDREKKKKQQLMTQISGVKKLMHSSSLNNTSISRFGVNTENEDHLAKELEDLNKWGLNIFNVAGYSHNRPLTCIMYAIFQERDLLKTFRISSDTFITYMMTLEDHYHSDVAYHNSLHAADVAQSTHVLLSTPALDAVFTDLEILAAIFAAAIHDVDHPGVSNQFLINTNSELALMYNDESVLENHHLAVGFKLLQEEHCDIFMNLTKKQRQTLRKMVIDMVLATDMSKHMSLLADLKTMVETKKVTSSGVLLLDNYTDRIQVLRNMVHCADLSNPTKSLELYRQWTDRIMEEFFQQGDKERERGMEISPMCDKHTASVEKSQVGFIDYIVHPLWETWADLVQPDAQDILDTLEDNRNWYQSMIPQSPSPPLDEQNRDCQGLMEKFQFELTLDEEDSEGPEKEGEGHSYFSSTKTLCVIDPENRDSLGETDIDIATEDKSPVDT

As to `CNCCCN1c2ccccc2CCc2ccccc21`, the outcome in experiment [1] was inactive. Besides, the Potency result in experiment [2] and in experiment [3] was “inactive” throughout.
For the molecule `O=C1CC2(CCCC2)CC(=O)N1CCCCN1CCN(c2ncccn2)CC1`, in [1], the outcome was inactive. Besides, the Potency result in [2] and in experiment [3] was “inactive” in each case.
For the molecule `CCN1CCc2nc(N)oc2CC1`, the molecule was called inactive in experiment [1]. The Potency in experiment [4] and in experiment [5] was greater than 46 µM throughout. Moreover, in experiment [3], the Potency result is “inactive”.
Regarding `C[n+]1cc2c3c(ccc2c2ccc4cc5c(cc4c21)OCO5)OCO3`, the Potency in experiment [4] is 6.57 µM (active); in experiment [5], > 46 µM and > 20.6 µM. In addition, the Potency result in [2] and in [3] was “inactive” in each case.
`COc1cc(Cc2cnc(N)nc2N)cc(OC)c1OC`: the outcome in [1] and in experiment [6] was inactive. Also, the Potency result in experiment [2], in experiment [7], in [9] and in experiment [3] was “inactive” throughout. Also, in experiment [8], the activity change, negative = cytotoxicity was -5.57%.
`CCCN(CCC)CCc1cccc2c1CC(=O)N2`: the Potency in experiment [4] and in experiment [5] was greater than 46 µM in each case. Besides, the Potency entry in experiment [2] and in experiment [3] was “inactive” in each case.
On to `COC(=O)[C@H]1[C@H]2C[C@@H]3c4[nH]c5cc(OC)ccc5c4CCN3C[C@H]2C[C@@H](OC(=O)c2cc(OC)c(OC)c(OC)c2)[C@@H]1OC`, for which the Potency result in experiment [2] is “inactive”. Also, the values for the Potency in experiment [7] and in [10] were 50.1 µM (active) and 31.6 µM (active), respectively. The activity change, negative = cytotoxicity is -101% (active) in [8] and -90.3% (active) in [9].
For `Cc1scc2c1N(C(=O)CN1CCN(C)CC1)c1ccccc1NC2=O`, the call in experiment [1] was inactive. In addition, the Potency result in experiment [2] and in experiment [3] was “inactive” each time.
In the case of `CCN(CC)CCNC(=O)c1ccc(NC(C)=O)cc1`, the call in experiment [1] was inactive. Also, the Potency in experiment [4] is > 46 µM and > 20.6 µM; in [5], greater than 46 µM. In [3], the Potency entry was “inactive”.
Regarding `COc1cc2c(cc1OC)-c1cc(=Nc3c(C)cc(C)cc3C)n(C)c(=O)n1CC2`, the Potency in experiment [4] and in experiment [5] was greater than 46 µM each time. Also, in experiment [2], the Potency result was “inactive”.
Take `O=c1[nH]c(=O)n([C@H]2C[C@H](O)[C@@H](CO)O2)cc1Br`: the Potency entry in [2], in experiment [7], in [10] and in experiment [9] was “inactive” in each case. Also, the outcome in experiment [6] was inactive. Also, in experiment [8], the activity change, negative = cytotoxicity is -3.47%.
In the case of `NC(=O)N1c2ccccc2C=Cc2ccccc21`, the molecule was classed as inactive in experiment [1] and in experiment [6]. Further, the Potency entry in experiment [2], in [7], in [10], in experiment [9] and in experiment [3] was “inactive” in each case. In addition, the activity change, negative = cytotoxicity in [8] is 2.97%.
Turning to `COC(=O)[C@@H](N)Cc1ccc(O)c(O)c1`, in experiment [1], the molecule was called inactive. For the same molecule, the Potency result in [2] and in experiment [3] was “inactive” in each case.
For the molecule `CCOC(=O)c1cnc2c(cnn2CC)c1NN=C(C)C`, the molecule was called inactive in experiment [1]. In [3], the Potency is 0.951 µM (active).
With `CSc1ccc(C(=O)c2[nH]c(=O)[nH]c2C)cc1`, the call in experiment [1] was inactive. Besides, the Potency entry in experiment [2] and in experiment [3] was “inactive” in each case.
On to `C[N+](C)(C)CCOC(N)=O`, for which the result in experiment [1] was inactive. Also, the Potency result in experiment [2] was “inactive”.
On to `Nc1ncn([C@@H]2O[C@H](CO)[C@@H](O)[C@H]2O)c(=O)n1`, for which the Potency result in experiment [2] and in experiment [7] was “inactive” each time. The Potency in experiment [8] was 15.8 µM (active); in experiment [9], 31.6 µM (active).
As for `N[C@@H](COP(=O)(O)O)C(=O)O`, the Potency in [4] and in experiment [5] was greater than 46 µM each time. For the same molecule, the Potency entry in experiment [2] is “inactive”.
For `COc1ccc([C@@H]2Sc3ccccc3N(CCN(C)C)C(=O)[C@@H]2OC(C)=O)cc1`, the Potency in experiment [4] was > 46 µM and > 20.6 µM; in experiment [5], greater than 46 µM. In addition, the Potency result in experiment [3] is “inactive”.
`CCc1cccc(N(C)C(N)=Nc2cccc3ccccc23)c1`: the Potency in [4] and in experiment [5] was greater than 46 µM throughout. Besides, the Potency result in [2] and in experiment [3] was “inactive” throughout.
For the molecule `CCn1cc(C(=O)O)c(=O)c2cc3c(cc21)OCO3`, the molecule was called inactive in [1]. The Potency entry in [2] and in experiment [3] was “inactive” in each case.
In the case of `CC[N+](C)(C)c1cccc(O)c1`, in experiment [1], the call was inactive. Moreover, the Potency result in experiment [2] and in [3] was “inactive” in each case.
On to `CCN1CCC[C@H]1CNC(=O)c1c(O)c(Cl)cc(Cl)c1OC`, for which the Potency result in experiment [2] and in experiment [3] was “inactive” throughout.
With `Cc1nc2ccccn2c(=O)c1CCN1CCC(C(=O)c2ccc(F)cc2)CC1`, the result in experiment [1] was inactive. For the same molecule, the Potency in experiment [4] is > 46 µM and > 20.6 µM; in [5], greater than 46 µM. In [3], the Potency entry is “inactive”.
Take `NC(=Nc1ccccc1)Nc1ccccc1`: the Potency entry in [2], in experiment [7], in experiment [10] and in [9] was “inactive” throughout. In addition, the molecule was called inactive in [6]. In addition, in experiment [8], the activity change, negative = cytotoxicity was -3.07%.
For `CN(C)CCCN1c2ccccc2Sc2ccccc21`, in experiment [1], the outcome was inactive. Also, the Potency result in experiment [2] and in [3] was “inactive” throughout.
For `CC1=C(C)C(=O)C(CCCCC#CCCCC#CCO)=C(C)C1=O`, in [1], the molecule was classed as inactive. The Potency in experiment [4] was > 46 µM and > 20.6 µM; in experiment [5], greater than 46 µM. Besides, the Potency entry in experiment [3] was “inactive”.
Regarding `O=C(O)CCCCCCCC(=O)O`, the Potency result in experiment [2] and in experiment [3] was “inactive” each time.
For the molecule `CCCCOCCOCCOCc1cc2c(cc1CCC)OCO2`, the molecule was classed as inactive in [6]. Moreover, the Potency result in experiment [7], in experiment [10] and in experiment [9] was “inactive” each time. The activity change, negative = cytotoxicity in experiment [8] is -1.35%.
Consider `CCN(CC)CC(=O)Nc1c(C)cccc1C`, for which the outcome in [1] was inactive. Also, the Potency entry in experiment [2] and in experiment [3] was “inactive” in each case.
Consider `CN(C)CCN(Cc1cccs1)c1ccccn1`, for which, in [1], the call was inactive. In addition, the Potency in [4] is > 46 µM and > 20.6 µM; in [5], > 46 µM and > 20.6 µM. The Potency entry in [3] is “inactive”.
